Results filed as inconclusive are left out. The source made the active and inactive calls. Unless noted, the call rests on the fitted dose curve; in most records, active means well fitted curve in the direction sought with a large enough effect in the repeat runs; inconclusive means weak or mixed curves; inactive means no such curve, though single readings can be large; an effect the other way counts as inactive or inconclusive.
Legend:
[1] = biological target: Luciferin 4-monooxygenase (Photinus pyralis) (UniProt P08659); assay: qHTS assay to identify small molecule inhibitors of firefly luciferase (AID 1224835); further: nearly all actives have a fitted effect of over 25% in size; further: potency means the concentration at half of the fitted maximal effect; on activity change, negative = inhibition: series mostly up to about 120 µM
How it was run: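 Biochemical qHTS: compounds run as interplate titrations against purified firefly enzyme, with D-luciferin and ATP each at its KM concentration. Light output recorded by CCD imaging.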

[2] = qHTS assay to identify small molecule antagonists of the constitutive androstane receptor (CAR) signaling pathway - cell viability counter screen (AID 1224837); further: nearly all actives have a fitted effect of over 45% in size; further: potency means the concentration at half of the fitted maximal effect; on activity change, negative = cytotoxicity: series mostly up to about 92 µM
How it was run: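 Cells are seeded, rested 4 hr at 37 C/5% CO2, dosed with compound (15-point series) and 50 nM CITCO, incubated a further 23 hr, and then CellTiter-Fluor reagent is added before fluorescence is read. The line is HepG2 with stable hCAR and CYP2B6-2.2kb.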

[3] = qHTS assay to identify small molecule antagonists of the estrogen related receptor signaling pathway with the pleiotropic PPARgamma coactivator (PGC) from Tox21 10K library - cell viability counter screen (AID 1224840; active means well fitted cell-killing curve with a large enough effect in the repeat runs, not every such curve was filed as active; further: nearly all actives have a fitted effect of over 40% in size; further: potency means the concentration at half of the fitted maximal effect)
How it was run: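 Cell viability is measured by CellTiter-Fluor fluorescence in PGC/ERR cells that receive compounds after a 6-hour attachment period and are then incubated 17.5 hours at 37 C.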

[4] = qHTS assay to identify small molecule agonists of the estrogen related receptor signaling pathway with the pleiotropic PPARgamma coactivator (PGC) from Tox21 10K library (AID 1224842); further: nearly all actives have a fitted effect of over 15% in size; further: potency means the concentration at half of the fitted maximal effect
How it was run: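 PGC/ERR reporter cell line, 2,000 cells per well, incubated 6 h at 37 C before 23 nL compound in DMSO was added. After 18 h at 37 C, One-Glo luminescence read following 30 min at room temperature.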

[5] = biological target: Thyrotropin receptor (Homo sapiens) (UniProt P16473); assay: qHTS assay to identify small molecule agonists of the thyroid stimulating hormone receptor (TSHR) signaling pathway (AID 1224843; calls by dose curve; further: nearly all actives have a fitted effect of over 45% in size)
How it was run: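 Agonist-mode screen: TSHR HEK293 cells received test chemicals for half an hour at room temperature, then HTRF cAMP detection reagents for one hour prior to fluorescence measurement. Each chemical ran as a 15-concentration series, triplicated.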

[6] = qHTS assay to identify small molecule agonists of the hypoxia (HIF-1) signaling pathway - cell viability counter screen (AID 1224844; calls by dose curve; further: nearly all actives have a fitted effect of over 50% in size; further: potency means the concentration at half of the fitted maximal effect)
How it was run: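 Viability counter screen: HRE-bla ME-180 cells plated 5 hrs before compound addition, treated 17 hrs at 37C and 5% CO2, then CellTiter-Glo added after the FRET reporter read; luminescence after 30 min.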

[7] = biological target: Nuclear receptor subfamily 1 group I member 3 (Homo sapiens) (UniProt Q14994); assay: qHTS assay to identify small molecule antagonists of the constitutive androstane receptor (CAR) signaling pathway (AID 1224838); further: nearly all actives have a fitted effect of over 40% in size; further: potency means the concentration at half of the fitted maximal effect
How it was run: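 Luminescence from a CYP2B6-2.2kb promoter reporter in hCAR-expressing HepG2 cells reflects CAR signaling. Cells received compounds at 15 concentrations and 50 nM CITCO (final), then incubated 24 h at 37 C/5% CO2.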

[8] = biological target: Nuclear receptor subfamily 1 group I member 3 (Homo sapiens) (UniProt Q14994); assay: qHTS assay to identify small molecule agonists of the constitutive androstane receptor (CAR) signaling pathway (AID 1224839); further: nearly all actives have a fitted effect of over 15% in size; further: potency means the concentration at half of the fitted maximal effect;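 on activation: HepG2 cells stably carrying human CAR and a CYP2B6 luciferase reporter; series mostly up to about 92 µM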
How it was run: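 HepG2 cells stably expressing hCAR and a CYP2B6-2.2kb luciferase reporter were treated with compounds at 15 concentrations plus 0.75 uM PK11195 (final) for 24 h at 37 C; luminescence was read after ONE-Glo addition.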

[9] = qHTS assay to identify small molecule antagonists of the estrogen related receptor signaling pathway with the pleiotropic PPARgamma coactivator (PGC) from Tox21 10K library (AID 1224841; call rule not given here; further: actives are mostly falling curves and most rising ones were filed inactive; nearly all actives have a fitted effect of over 50% in size; further: potency means the concentration at half of the fitted maximal effect; on activity, negative = inhibition: series mostly up to about 92 µM)
How it was run: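 Cells stably carrying the PGC/ERR reporter, seeded at 2,000 per well, received pin-transferred compounds 6 h post-plating. Exposure lasted 18 h at 37 C. Signal: One-Glo luminescence.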
On the % scale 0 is the no-effect control and ±100 the full control effect.

Sequence of Luciferin 4-monooxygenase (Photinus pyralis) (P08659 whole entry, looked up): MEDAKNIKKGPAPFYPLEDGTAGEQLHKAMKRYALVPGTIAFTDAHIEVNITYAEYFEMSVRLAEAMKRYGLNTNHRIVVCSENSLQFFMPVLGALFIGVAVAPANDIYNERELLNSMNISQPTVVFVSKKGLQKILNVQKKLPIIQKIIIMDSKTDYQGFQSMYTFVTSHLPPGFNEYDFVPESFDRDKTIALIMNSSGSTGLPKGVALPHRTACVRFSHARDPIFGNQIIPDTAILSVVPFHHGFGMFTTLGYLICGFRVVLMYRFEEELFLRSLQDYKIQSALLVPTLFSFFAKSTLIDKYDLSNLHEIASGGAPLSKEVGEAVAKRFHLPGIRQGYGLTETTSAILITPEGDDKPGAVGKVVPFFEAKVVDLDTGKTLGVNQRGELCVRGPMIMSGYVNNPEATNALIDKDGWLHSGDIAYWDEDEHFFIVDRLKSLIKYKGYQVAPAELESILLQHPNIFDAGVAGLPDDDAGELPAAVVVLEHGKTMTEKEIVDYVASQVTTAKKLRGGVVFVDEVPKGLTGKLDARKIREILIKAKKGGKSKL
Sequence of Nuclear receptor subfamily 1 group I member 3 (Homo sapiens) (Q14994 whole entry, looked up): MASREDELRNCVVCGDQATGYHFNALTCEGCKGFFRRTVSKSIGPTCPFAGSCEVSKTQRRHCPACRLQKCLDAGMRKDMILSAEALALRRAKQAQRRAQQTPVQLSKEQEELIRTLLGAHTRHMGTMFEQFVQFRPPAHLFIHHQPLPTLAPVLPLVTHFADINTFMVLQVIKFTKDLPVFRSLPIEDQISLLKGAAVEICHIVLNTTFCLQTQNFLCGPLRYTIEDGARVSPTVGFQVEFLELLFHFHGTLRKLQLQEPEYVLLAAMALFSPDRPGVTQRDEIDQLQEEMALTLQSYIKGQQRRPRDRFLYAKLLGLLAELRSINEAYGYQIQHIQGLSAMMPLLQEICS
Sequence of Thyrotropin receptor (Homo sapiens) (P16473 whole entry, looked up): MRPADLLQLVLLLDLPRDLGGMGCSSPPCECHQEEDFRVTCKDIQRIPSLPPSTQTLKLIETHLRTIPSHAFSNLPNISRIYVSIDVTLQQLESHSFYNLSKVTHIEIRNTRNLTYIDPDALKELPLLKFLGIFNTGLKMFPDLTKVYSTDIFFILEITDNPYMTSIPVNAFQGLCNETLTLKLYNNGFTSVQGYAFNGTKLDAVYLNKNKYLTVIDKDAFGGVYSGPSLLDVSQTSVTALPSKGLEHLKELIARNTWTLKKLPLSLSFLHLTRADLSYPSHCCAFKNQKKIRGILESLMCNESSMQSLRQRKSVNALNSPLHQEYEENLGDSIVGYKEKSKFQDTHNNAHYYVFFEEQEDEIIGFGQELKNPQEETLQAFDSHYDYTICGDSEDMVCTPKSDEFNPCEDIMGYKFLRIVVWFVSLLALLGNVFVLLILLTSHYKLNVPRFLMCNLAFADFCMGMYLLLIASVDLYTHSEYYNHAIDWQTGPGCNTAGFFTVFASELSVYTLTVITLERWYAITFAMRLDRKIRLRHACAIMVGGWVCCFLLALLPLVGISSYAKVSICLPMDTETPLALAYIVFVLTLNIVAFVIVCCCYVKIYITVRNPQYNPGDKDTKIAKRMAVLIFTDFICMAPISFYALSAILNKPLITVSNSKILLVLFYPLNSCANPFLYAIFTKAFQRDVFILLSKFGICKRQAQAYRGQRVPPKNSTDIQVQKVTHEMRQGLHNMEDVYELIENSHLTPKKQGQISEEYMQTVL

O=C(NCC1CN(c2ccc(N3CCOCC3=O)cc2)C(=O)O1)c1ccc(Cl)s1 (centres undefined)
inactive: Potency [1] | Potency [2] | Potency [3] | Potency [4] | Potency [5] | Potency [6]

CCCCCCCCCOS(=O)(=O)O
inactive: Potency [1] | Potency [2] | Potency [7] | Potency [8] | Potency [3] | Potency [5] | Potency [6]

Cc1oc2c(NC(=O)c3c(Cl)cccc3Cl)cccc2c1C(C)(C)O
inactive: Potency [1] | Potency [2] | Potency [8] | Potency [4] | Potency [6]
active: Potency [7] 5.45 µM

C[C@@H](c1ncncc1F)C(O)(Cn1cncn1)c1ccc(F)cc1F (some centres undefined)
inactive: Potency [1] | Potency [2] | Potency [3] | Potency [9] | Potency [4] | Potency [5] | Potency [6]

OC(C#CCN1CCCC1)(c1ccccc1)c1ccccc1
inactive: Potency [1] | Potency [2] | Potency [9] | Potency [4] | Potency [5] | Potency [6]

CCCCCCCCCCCCN1CCCCCC1=O
inactive: Potency [1] | Potency [2] | Potency [7] | Potency [9] | Potency [4]
active: Potency [8] 61.1 µM

CCCCNc1ccc(C(=O)OCCOCCOCCOCCOCCOCCOCCOCCOCCOC)cc1
inactive: Potency [1] | Potency [2] | Potency [7] | Potency [8] | Potency [9] | Potency [4] | Potency [5] | Potency [6]

CCCC(=O)Nc1ccc(O)c(C(C)=O)c1
inactive: Potency [1] | Potency [2] | Potency [7] | Potency [5] | Potency [6]

OC(CN1CCC(Cc2ccc(F)cc2)CC1)c1ccc(Cl)cc1 (centres undefined)
active: Potency [7] 23.7 µM
inactive: Potency [1] | Potency [8] | Potency [6]

COCCCN1CCC(NC(=O)c2cc(Cl)c(N)c3c2OCC3)CC1
inactive: Potency [1] | Potency [2] | Potency [7] | Potency [3] | Potency [9] | Potency [4] | Potency [5] | Potency [6]

CCOC(=O)NCCOc1ccc(Oc2ccccc2)cc1
active: Potency [1] 31.7 µM | Potency [8] 48.6 µM
inactive: Potency [2] | Potency [3] | Potency [4] | Potency [6]

CC(CSC(=O)c1ccccc1)C(=O)N1C[C@@H](Sc2ccccc2)C[C@H]1C(=O)O (some centres undefined)
inactive: activity change, negative = inhibition [1] 0.3% [at 23.6 µM] | activity change, negative = cytotoxicity [2] 0% [at 19 µM] | viability change, negative = cytotoxic [3] 17.4% [at 19 µM] | activity, negative = inhibition [9] 1.67% [at 19 µM] | activation [4] 0.512% [at 19 µM] | activation [5] -0.691% [at 19 µM] | activity change, negative = cytotoxicity [6] -3.08% [at 15.8 µM]

C=CCOC(=O)CCC1CCCCC1
inactive: Potency [1] | Potency [2] | Potency [7] | Potency [8] | Potency [3] | Potency [9] | Potency [4] | Potency [5] | Potency [6]

OCCN1CCN(CCCN2c3ccccc3C=Cc3ccccc32)CC1
inactive: Potency [1] | Potency [8] | Potency [3] | Potency [5] | Potency [6]

CC(C)(C)OCC1CO1 (centres undefined)
inactive: Potency [1] | Potency [2] | Potency [3] | Potency [5] | Potency [6]

CC(C)C[C@H]1C(=O)N2CCC[C@H]2[C@]2(O)O[C@](NC(=O)[C@@H]3C=C4c5cccc6[nH]c(Br)c(c56)C[C@H]4N(C)C3)(C(C)C)C(=O)N12
active: Potency [9] 16.4 µM
inactive: Potency [1] | Potency [7] | Potency [4] | Potency [5] | Potency [6]

CN(C)C(=O)NC1(c2ccccc2)CCN(CC[C@@]2(c3ccc(F)c(F)c3)CN(C(=O)c3ccccc3)CCO2)CC1
inactive: Potency [1] | Potency [2] | Potency [4] | Potency [5] | Potency [6]

C=CC(=O)OCCOCCOC(=O)C=C
inactive: Potency [1]
active: Potency [2] 61.4 µM | Potency [3] 30.8 µM | Potency [4] 9.73 µM

O=CC1CC=CCC1 (centres undefined)
inactive: Potency [1] | Potency [7] | Potency [8] | Potency [3] | Potency [5] | Potency [6]

CCCCCCCCCCCCCCCCCCOS(=O)(=O)O
inactive: Potency [1] | Potency [2] | Potency [4]
active: Potency [6] 38.9 µM

C/C=C/C(=O)CC
inactive: activity change, negative = inhibition [1] 3.1% [at 23.6 µM] | activity, negative = inhibition [7] -5.29% [at 19 µM] | Potency [8] | viability change, negative = cytotoxic [3] 7.3% [at 19 µM] | activation [5] -10.5% [at 19 µM] | activity change, negative = cytotoxicity [6] -6.33% [at 15.8 µM]

COC(=O)C1=C(C)NC(COC(N)=O)=C(C(=O)OC(C)C)C1c1cccc(Cl)c1Cl (centres undefined)
inactive: Potency [1] | Potency [2] | Potency [7] | Potency [4] | Potency [5] | Potency [6]

CCC(C)c1cc(C(C)(C)C)c(O)c(C(C)(C)C)c1 (centres undefined)
inactive: Potency [1] | Potency [2] | Potency [3] | Potency [5] | Potency [6]

CN(C)CCN(Cc1ccccc1)c1ccccn1
inactive: Potency [1] | Potency [2] | Potency [3] | Potency [5]

O=C(O)CC(=O)C(=O)O
inactive: Potency [1] | Potency [2] | Potency [3] | Potency [5] | Potency [6]

CC1=CCCC(C)(C)C12CCC(C)O2 (centres undefined)
inactive: Potency [1] | Potency [2] | Potency [3] | Potency [6]

CC(=O)c1ccc2c(c1)N(CCCN1CCC(CCO)CC1)c1ccccc1S2
inactive: Potency [1] | Potency [8] | Potency [3]

CN(C)c1ccc(CCO)cc1
inactive: Potency [1] | Potency [2] | Potency [8] | Potency [3] | Potency [5] | Potency [6]

CCCCc1ncc(/C=C(\Cc2cccs2)C(=O)O)n1Cc1ccc(C(=O)O)cc1
inactive: Potency [1] | Potency [2] | Potency [7] | Potency [8] | Potency [3] | Potency [5] | Potency [6]

C#C[C@]1(O)CC[C@H]2[C@@H]3CCc4cc(OC5CCCC5)ccc4[C@H]3CC[C@@]21C
active: Potency [6] 15.1 µM
inactive: Potency [1] | Potency [3]
